S2 tox – viability counter-screen for ATXN expression inhibitors; S2 cells (HEK-293 line with an ATXN2-luciferase reporter) viability, CellTiter-Fluor protease fluorescence, 24 h; Potency, µM (series often up to 56.7 µM), most hits filed as cytotoxic; 0.49% of 400,000 active; also: nearly all actives have a fitted effect of over 40% in size
TGFb inhibitor – TGF-b pathway inhibition | HepG2 CAGA-GFP TGF-b/SMAD3 reporter, GFP fluorescence, 18 h; TGF-beta stimulated, 500 pg/mL final | Potency, µM (series often up to 46.1 µM), inactives show at the top dose activity, negative = inhibition, usual class: inhibitors | 1.2% of 410,000 active; also: % is scaled to controls: 0 for no effect and ±100 for the full control effect; nearly all actives have a fitted effect of over 65% in size
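First, reporter cells (HEPG2 CAGA-GFP) rested 2 h at 37 degrees C. Next, compounds were pinned in and TGF-beta added to 500 pg/mL final. After 18 h, GFP was imaged per cell and summed per well.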
ATXN2 expr inh – inhibitors of ATXN2 expression. HEK-293 ATXN2-luciferase reporter, luminescence, 24 h. Potency, µM (highest dose often 57 µM), inactives show at the top dose activity change, negative = inhibition, actives largely listed as inhibitors. 0.72% of 360,000 active. AID 1745845; also: % is scaled to controls: 0 for no effect and ±100 for the full control effect; nearly all actives have a fitted effect of over 55% in size
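ATXN2-luciferase reporter cells (luciferase flanked by upstream and downstream ATXN2 gene portions) were treated 24 h at 37 °C with compounds at up to 57 uM. SteadyGlo luminescence gave expression; GF-AFC fluorescence gave viability.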
HepG2 viability – counter-screen for TGF-b inhibitors: cytotoxicity in HepG2 cells; HepG2 CAGA-GFP viability, ATP luminescence, 18 h; Potency, µM (doses to about 46.1 µM), for inactives: top-dose activity change, negative = cytotoxicity, actives largely listed as cytotoxic; 0.76% of 410,000 active; AID 588856
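CellTiter-Glo luminescence gave cytotoxicity after 18 hours at 37 degrees C. The cells were HepG2 CAGA-GFP in 1% FBS DMEM, stimulated with 500 pg/mL TGF-beta after compound addition. %Activity was normalised to no-cell wells (complete cell-killing) and DMSO (no toxicity), and curves were fitted and classified.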
Gal4-VP16 FLuc – counter-screen for ROR gamma inhibitors: Gal4-VP16 reporter | Drosophila S2 Gal4-VP16 UAS-luciferase, luminescence, 20 h | Potency, µM (highest dose often 53.6 µM), for the others: at the highest dose activity, negative = inhibition, actives largely listed as inhibitors | 3.5% of 310,000 active | AID 2546;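 also: Gal4-VP16 expression switched on by copper sulfate through the metallothionein promoter; % is scaled to controls: 0 for no effect and ±100 for the full control effect; nearly all actives have a fitted effect of over 50% in size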
RORgamma inh – blocks mouse ROR gamma transcriptional activity; P51450; Drosophila S2 Gal4-RORgamma UAS-luciferase reporter, 20 h; Potency, µM (series often up to 53.6 µM), for the others: top-dose activity change, negative = inhibition, actives largely listed as inhibitors; 5.4% of 310,000 active; also: % is scaled to controls: 0 for no effect and ±100 for the full control effect; nearly all actives have a fitted effect of over 60% in size
Target sequence (P51450 whole entry, looked up, the tested form may be a part): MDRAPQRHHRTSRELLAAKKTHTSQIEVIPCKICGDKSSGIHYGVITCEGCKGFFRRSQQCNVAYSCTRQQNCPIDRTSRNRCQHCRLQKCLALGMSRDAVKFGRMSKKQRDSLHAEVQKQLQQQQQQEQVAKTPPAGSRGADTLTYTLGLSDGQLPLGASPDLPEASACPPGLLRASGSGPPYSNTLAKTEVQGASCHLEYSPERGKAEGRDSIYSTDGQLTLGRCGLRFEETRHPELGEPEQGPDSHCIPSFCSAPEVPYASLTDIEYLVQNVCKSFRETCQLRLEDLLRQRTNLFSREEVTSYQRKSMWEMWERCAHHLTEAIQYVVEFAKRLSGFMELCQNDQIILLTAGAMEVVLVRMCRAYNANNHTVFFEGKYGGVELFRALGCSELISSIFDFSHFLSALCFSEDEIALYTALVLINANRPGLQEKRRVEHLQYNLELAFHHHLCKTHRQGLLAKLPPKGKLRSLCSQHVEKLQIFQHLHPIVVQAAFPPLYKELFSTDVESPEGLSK
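ROR gamma transcriptional activity was tracked as Gal4-UAS luciferase output in stably transfected Drosophila Schneider cells, with compound added 1 hr before 700 uM copper sulfate induction and a 20 hr ambient-temperature incubation.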
Starred values were filed as active, the others as inactive; [ ] = dose if it differs, or a comment. Sampled rows, rich in hits. Any-hit rate of the full collection: about 6.1%. Calls follow the shape of the dose curve; as a rule, active = well fitted curve in the direction sought with a large enough effect; inconclusive = small, poorly fitted or top-dose-only effect, or another doubt; inactive = no such curve, though single readings can be large; an effect the other way counts as inactive or inconclusive. Potency is read from the fitted curve at half-maximal effect.

How did O=C(Nc1nc(-c2ccc(Cl)cc2Cl)cs1)c1ccc(OCC2CCCO2)cc1 (centres undefined) do in these assays?
S2 tox: inactive; TGFb inhibitor: -16.8%; ATXN2 expr inh: -9.7%[11.3 µM]; HepG2 viability: 1.1%; Gal4-VP16 FLuc: 17.8µM*; RORgamma inh: -36.8%

How did O=C(CN(C(=O)CCC(=O)Nc1nccs1)c1cccc(F)c1)NCc1ccc(F)cc1 do in these assays?
S2 tox: inactive; TGFb inhibitor: -4.2%; ATXN2 expr inh: -9.2%; HepG2 viability: 7.3%; Gal4-VP16 FLuc: -5.0%; RORgamma inh: 35.5µM*

What do the screens show for `Cc1ccc(NC(=O)Cn2c(=O)n(CCC(C)C)c(=O)c3cccnc32)cc1C`?
S2 tox: inactive; TGFb inhibitor: inconclusive; ATXN2 expr inh: -1.0%; HepG2 viability: -16.0%

How did O=C1N/C(=N\N=C\c2ccccn2)SC1Cc1cccc(SC(F)F)c1 (centres undefined) do in these assays?
S2 tox: inconclusive; TGFb inhibitor: inconclusive; ATXN2 expr inh: 17.8µM*; HepG2 viability: -16.5%; Gal4-VP16 FLuc: 3.16µM*; RORgamma inh: 1.78µM*

What do the screens show for `COC(=O)[C@@H]1CCCN1Cc1ccc2c(c1)CN(Cc1cc(OC)c3c(c1)OCO3)CCO2`?
S2 tox: inactive

What do the screens show for `COc1cccc(Cn2c(=O)c(-c3ccc(Cl)cc3)nc3cnc(N(C)C)nc32)c1`?
Gal4-VP16 FLuc: 3.8%; RORgamma inh: 6.5%

What do the screens show for `COc1ccc(C(=O)Oc2c(CN3CCOCC3)cc(Cl)c3cccnc23)cc1`?
S2 tox: inconclusive; TGFb inhibitor: 10µM*; ATXN2 expr inh: inconclusive; HepG2 viability: 7.94µM*; Gal4-VP16 FLuc: 6.31µM*; RORgamma inh: 6.31µM*

What do the screens show for `Cc1cc2nc(CCN(Cc3cccnc3)C(=S)Nc3ccc(F)cc3)[nH]c2cc1C`?
S2 tox: inconclusive; TGFb inhibitor: -18.8%; ATXN2 expr inh: -11.7%; HepG2 viability: -40.8%; Gal4-VP16 FLuc: -12.5%; RORgamma inh: -15.6%

Results for Cc1cccc(NC(=S)N2CCN(c3cc(C)ccc3C)CC2)c1 ?
S2 tox: inactive; TGFb inhibitor: 16.3%; ATXN2 expr inh: -6.0%; HepG2 viability: 3.0%; Gal4-VP16 FLuc: 5.62µM*; RORgamma inh: 3.98µM*

How did CC1=NN(C(=O)c2ccccc2Cl)C(O)(c2ccccc2)C1 (centres undefined) do in these assays?
S2 tox: inactive; TGFb inhibitor: 0.5%; ATXN2 expr inh: 7.8%; HepG2 viability: 4.8%; Gal4-VP16 FLuc: 7.08µM*; RORgamma inh: 6.31µM*

What do the screens show for `c1ccc(-c2noc(C3CCC3)n2)nc1`?
S2 tox: inactive; TGFb inhibitor: -3.4%; ATXN2 expr inh: 23.6%; HepG2 viability: -13.7%; Gal4-VP16 FLuc: 16.3%; RORgamma inh: 4.5%

How did Cc1ccc(C)c(NS(=O)(=O)c2cc3c(cc2C)n(C)c(=O)c(=O)n3C)c1 do in these assays?
S2 tox: inactive; TGFb inhibitor: -19.9%; ATXN2 expr inh: 9.2%; HepG2 viability: -2.4%

Results for OC(c1cccnc1)c1ccc2c(c1)CN(Cc1cccc3c1OCO3)CCO2 (centres undefined) ?
S2 tox: inactive

What do the screens show for `CN1CCCC(CNC(=O)c2cnn(-c3nccc(-c4cccs4)n3)c2C2CC2)C1` (centres undefined)?
S2 tox: inactive

Results for OCc1ccccc1O[C@@H]1O[C@H](CO)[C@H](O)[C@H](O)[C@H]1O ?
ATXN2 expr inh: -0.5%

Results for COc1ccccc1N1CCN(C(=S)Nc2cccc(C)c2)CC1 ?
S2 tox: inactive; TGFb inhibitor: inconclusive; ATXN2 expr inh: -7.2%; HepG2 viability: -5.1%; Gal4-VP16 FLuc: 20µM*; RORgamma inh: 5.01µM*

What do the screens show for `CC1(C)CC2(CC(c3ccccc3)c3ccc(O)cc3O2)NC(=S)N1` (centres undefined)?
S2 tox: inactive; TGFb inhibitor: -29.3%; ATXN2 expr inh: -20.3%; HepG2 viability: -36.1%; Gal4-VP16 FLuc: -8.5%; RORgamma inh: 11.2µM*

What do the screens show for `O=C1C=Cc2ccccc2/C1=C/c1[nH]c(=O)[nH]c1O`?
S2 tox: inactive; TGFb inhibitor: 2.3%; HepG2 viability: 9.7%; Gal4-VP16 FLuc: inconclusive; RORgamma inh: 6.31µM*

Results for Cc1[nH]n(-c2ccccc2)c(=O)c1N=Nc1c(Cl)cccc1Cl ?
S2 tox: inactive; TGFb inhibitor: 13.1%; HepG2 viability: 8.1%; Gal4-VP16 FLuc: inconclusive; RORgamma inh: 12.6µM*

How did O=C(CCN1CCOCC1)N/N=C/c1cc(Br)cc(Br)c1O do in these assays?
TGFb inhibitor: -38.2%; ATXN2 expr inh: -15.2%[11.3 µM]; HepG2 viability: -36.6%; Gal4-VP16 FLuc: 5.01µM*; RORgamma inh: 1.41µM*

How did CC(=O)c1ccc(OC2C=CC(C#Cc3ccc(Br)cc3)OC2CO)cc1 (centres undefined) do in these assays?
Gal4-VP16 FLuc: 0.5%[10 µM]; RORgamma inh: 21.3%[10 µM]

How did Cc1ccc(Cl)cc1Nc1nc(-c2sc(NC(=O)C(C)(C)C)nc2C)cs1 do in these assays?
S2 tox: inconclusive; TGFb inhibitor: -7.0%; ATXN2 expr inh: 8.8%; HepG2 viability: -8.6%; Gal4-VP16 FLuc: 11.2µM*; RORgamma inh: inconclusive

What do the screens show for `CC(C)c1ccc(S(=O)(=O)NCc2ccc3c(c2)CCN3C(=O)c2ccccc2)cc1`?
TGFb inhibitor: inconclusive; HepG2 viability: -11.3%

How did CCOC(=O)CSc1nnc2c3ccccc3n(CC)c2n1 do in these assays?
S2 tox: inactive; TGFb inhibitor: -15.0%; ATXN2 expr inh: 2.8%; HepG2 viability: -10.3%; Gal4-VP16 FLuc: 0.2%; RORgamma inh: 35.6%

Results for Cc1cccc(N2CCN(C(=O)c3c(C)oc4ncnc(N5CCCCC5)c34)CC2)c1C ?
S2 tox: inconclusive; TGFb inhibitor: -2.5%; ATXN2 expr inh: inconclusive; HepG2 viability: -17.3%

How did CN(C)/C=N/C(=S)Nc1ccc(Cl)c(Cl)c1 do in these assays?
S2 tox: inactive; TGFb inhibitor: -23.2%; ATXN2 expr inh: 17.0%; HepG2 viability: -23.5%; Gal4-VP16 FLuc: 3.16µM*; RORgamma inh: 1.78µM*

What do the screens show for `Cc1cc(C)nc(SCC(=O)Nc2ncccn2)n1`?
Gal4-VP16 FLuc: -12.6%; RORgamma inh: -11.3%

Source: PubChem
